Reference: PubChem BioAssay AID1008 (NMMLSC, 2008)
Screen size: about 190,000 compounds; about 240 (0.13%) were called active. No stated cut-off is given here; in the data, active means inhibition above about 40%. For the sample, actives were picked, then their nearest neighbours and some compounds at random.

The compounds below were run against Bcl-2-related protein A1 (Homo sapiens) (UniProt Q16548) (assay: inhibitors of Bim binding to Bfl-1, primary screen, biochemical, multiplexed, bead-based flow cytometry (AID 1008;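 further: 0% = wells without compound plus tracer and 100% = blocker peptide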)). Conditions: Bim-Bfl-1 binding inhibition, at 10 µM, hits give high values.
Chain of Bcl-2-related protein A1 (Homo sapiens) (Q16548 whole entry, looked up): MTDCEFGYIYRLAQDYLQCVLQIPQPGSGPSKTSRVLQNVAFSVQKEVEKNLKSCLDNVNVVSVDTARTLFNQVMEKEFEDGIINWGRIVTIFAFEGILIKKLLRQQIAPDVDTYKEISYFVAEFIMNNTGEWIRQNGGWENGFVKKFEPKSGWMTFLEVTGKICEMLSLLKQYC

| Compound | inhibition |
| --- | --- |
| CSCC(NS(=O)(=O)c1ccc(C)cc1)C(=O)O (configuration not stated) | -9% (inactive) |
| C/C(=N/NS(=O)(=O)c1ccccc1)c1ccc(NC(=O)C(F)(F)F)cc1 | -2% (inactive) |
| COc1ccc(NC(=O)Nc2ccc3nc(C)c(C)nc3c2)cc1 | -2% (inactive) |
| Nc1nc(SCc2ccc([N+](=O)[O-])cc2)c2ncn(C3OC(CO)C(O)C3O)c2n1 (configuration not stated) | -10% (inactive) |
| O=C(CCN1C(=O)c2ccncc2C1=O)Nc1cc(F)ccc1F | -8% (inactive) |
| O=C(c1cc(=O)c2ccccc2o1)N1CCN(c2ccccc2)CC1 | 0% (inactive) |
| CN1CCN(NC(=O)c2ccc(S(=O)(=O)N3CCCCCC3)cc2)CC1 | -2% (inactive) |
| Cc1cccc(Cn2cnc3c(N)c(C)c(C)cc32)c1 | -4% (inactive) |
| CC(=O)Nc1ccc(NC(=S)NC(=O)/C=C/c2ccccc2)cc1 | -3% (inactive) |
| COc1ccc(NC(=O)Nc2ccc3nsnc3c2)cc1 | -1% (inactive) |
| O=C(NCc1ccccn1)c1cc(-c2ccccc2Cl)on1 | 0% (inactive) |
| Cc1ccc(NC(=S)N(CCN2CCCCC2)Cc2ccco2)cc1C | -3% (inactive) |
| Cn1nnnc1SCC(=O)NNC(=O)c1ccc(Br)cc1 | -10% (inactive) |
| Nc1nc(-c2sc3nc4c(cc3c2N)CCCC4)nc(N2CCOCC2)n1 | -5% (inactive) |
| CCOC(=O)c1cc2c(nc1NC(=S)Nc1ccccc1)CC(C)(CC)OC2 (configuration not stated) | -11% (inactive) |
| CCn1c(C(C)NC(=O)c2ccc(C)cc2)n[nH]c1=S (configuration not stated) | 1% (inactive) |
| COc1ccc(C(=O)CSc2nnnn2C)c(OC)c1 | -5% (inactive) |
| CCOc1cc(CNn2c(C)nnc2SCC(=O)NC(C)(C)C)ccc1OCC(=O)NC(C)(C)C | -7% (inactive) |
| Cc1c(C(=O)c2cccc([N+](=O)[O-])c2)c2ccccn2c1CCC#N | -8% (inactive) |
| O=C(CSc1ncnc2scc(-c3ccccc3)c12)NCc1ccc2c(c1)OCO2 | 0% (inactive) |
| CCc1ccccc1NC(=O)CN(c1ccc(OC)cc1OC)S(=O)(=O)c1ccccc1[N+](=O)[O-] | -12% (inactive) |
| N#C/C(=C(\O)C(F)(F)F)c1nnc2n1CCCCC2 | -5% (inactive) |
| Cc1cc(/C=N/NC(N)=O)c(C)n1C1CCCCC1 | 16% (inactive) |

| Compound | inhibition |
| --- | --- |
| COc1cc2sc(C)nc2cc1C | 2% (inactive) |
| CN(CCN1CCOCC1)Cc1nc(-c2ccc3c(c2)OCO3)no1 | -5% (inactive) |
| CC(C)C(C)(C#N)NC(=O)CSc1nc2scc(-c3ccccc3)c2c(=O)[nH]1 (configuration not stated) | 3% (inactive) |
| O=C(NCc1ccccn1)c1ccc2nc(-c3ccco3)c(-c3ccco3)nc2c1 | 43% (active) |
| COc1ccc(CNC(=O)COC(=O)/C=C/c2ccc(S(=O)(=O)N3CCOCC3)cc2)cc1 | -3% (inactive) |
| CCn1c(=S)[nH]c2sc3c(c2c1=O)CCCCC3 | 3% (inactive) |
| CCc1ccc(NC2Nc3cc(C)nn3S2)cc1 (configuration not stated) | -1% (inactive) |
| O=C(CCN1CCCCC1)N=Nc1c(O)[nH]c2ccccc12 | 0% (inactive) |
| O=c1[nH]n2c(=O)c3c([nH]c2c1N=Nc1ccccc1)CCC3 | 0% (inactive) |
| O=C(Cc1ccc(F)cc1)N/N=C/c1ccc2c(c1)OCO2 | -2% (inactive) |
| c1ccc(-c2cc3c(NCC4COc5ccccc5O4)ncnc3s2)cc1 (configuration not stated) | -5% (inactive) |
| CC(C(=O)NC1CCCC1)N(c1ccc(Oc2ccccc2)cc1)S(C)(=O)=O (configuration not stated) | -2% (inactive) |
| CCOC(=O)CNC(=O)/C(=C\c1ccc(F)cc1)NC(=O)c1ccccc1 | -7% (inactive) |
| COc1cc(C(=O)NNC(=O)c2ccc(S(=O)(=O)N3CCCCC3)cc2)cc(OC)c1OC | 7% (inactive) |
| COc1ccc(S(=O)(=O)N2CCCCCC2)cc1C(=O)OCC(=O)Nc1cc(C)on1 | -1% (inactive) |
| CC1(c2ccccc2)CC(C)(C)N(C(=O)c2cc([N+](=O)[O-])cc([N+](=O)[O-])c2)c2ccccc21 (configuration not stated) | -1% (inactive) |
| CSCCC(NC(=O)c1cc([N+](=O)[O-])cc([N+](=O)[O-])c1)c1nc2ccccc2[nH]1 (configuration not stated) | -16% (inactive) |
| C/C(=N\NC(=O)c1cc2c(s1)CCC(C)C2)c1cccnc1 (configuration not stated) | 0% (inactive) |
| O=C(NNC(=O)C1C2CCC(C2)C1C(=O)O)c1ccc(Cl)cc1 (configuration not stated) | -8% (inactive) |
| CC(=O)Nc1cccc(/C(C)=N/NC(=O)c2c(-c3ccccc3Cl)noc2C)c1 | 0% (inactive) |
| Cc1cc(/C=C2/NC(=O)NC2=O)c(C)n1-c1cccnc1 | -4% (inactive) |
| Cc1cccc(C)c1N1CCN(S(=O)(=O)N2CCCCC2)CC1 | -3% (inactive) |
| CN(C)/N=C/c1cc(Cl)cc([N+](=O)[O-])c1O | 0% (inactive) |

| Compound | inhibition |
| --- | --- |
| Cc1ccc(O)c(-c2cc(C(=O)Nc3c(C)n(C)n(-c4ccccc4)c3=O)[nH]n2)c1 | -2% (inactive) |
| CCc1nnc(NS(=O)(=O)c2ccc(NC(=S)NC(=O)/C=C/c3cccs3)cc2)s1 | 1% (inactive) |
| O=C1N/C(=C/c2cccn2-c2ccccc2)C(=O)N1c1cccc(Cl)c1 | -2% (inactive) |
| CCCCCN(C(=O)NC(=O)Nc1cccc(C)c1C)S(C)(=O)=O | -7% (inactive) |
| COc1cccc(-n2c(=S)sc3c(=O)n(-c4ccccc4OC)c(SCC4OCCO4)nc32)c1 | -3% (inactive) |
| Cc1ccc(SCCC(=O)NCc2ccccn2)cc1 | 4% (inactive) |
| COc1ccc(CNc2c(CO)cnc3c2cnn3C)cc1 | -3% (inactive) |
| CC1CCCN(S(=O)(=O)c2ccc(N(C(=O)c3cnccn3)C(C(=O)NC3CCCCC3)c3cccs3)cc2)C1 (configuration not stated) | -2% (inactive) |
| CCCCN=C1C([N+](=O)[O-])=CC=C2C1=NC1(CCCCC1)N2O | 0% (inactive) |
| CCOC(=O)CSC1=N/C(=C/c2ccc(-n3cncn3)cc2)C(=O)N1C(C)=O | -5% (inactive) |
| Fc1ccc(COc2cccc(-c3n[nH]c(=S)o3)c2)cc1 | 5% (inactive) |
| CN(C(=O)COc1ncnc2c1cnn2-c1ccccc1)C1CCCCC1 | -7% (inactive) |
| Cc1cccc(C2c3[nH]c4ccccc4c3CCN2C(=O)c2cc(-c3cccn3C)n[nH]2)n1 (configuration not stated) | -4% (inactive) |
| Cc1nnc(-c2ccc(Oc3ccc(C)c(C)c3)c([N+](=O)[O-])c2)o1 | 9% (inactive) |
| Cn1c(=O)c([N+](=O)[O-])c(Oc2ccccc2)c2ccccc21 | 0% (inactive) |
| Cc1cccc(CSc2nc3c(c(=O)n2C)SCC3)c1 | -2% (inactive) |
| CN(C)C(=O)CSc1n[nH]c(-c2ccco2)n1 | 2% (inactive) |
| CCCCNC(=S)N/N=C1\CCCCc2ccccc21 | 0% (inactive) |
| CCOC(=O)N1CCC(NC(=O)C(NS(=O)(=O)c2ccc3c(c2)CCN3C(=O)CC)C(C)C)CC1 (configuration not stated) | -4% (inactive) |
| Cc1ccc(NC(=O)Cn2c(=O)n(CCC(=O)NC3CCN(Cc4ccccc4)CC3)c(=O)c3ccccc32)cc1 | -9% (inactive) |
| O=C(CCN1C(=O)c2ccccc2C1=O)C1=NN[C@@H]2C(=O)N(c3ccc(F)cc3)C(=O)[C@H]12 | -9% (inactive) |
| O=C(NCC1CCN(Cc2ccccc2Cl)CC1)Nc1cccc(Cl)c1 | -6% (inactive) |
| O=C1C=CC(=O)N1c1ccc(N2CCCCC2)cc1 | 11% (inactive) |

| Compound | inhibition |
| --- | --- |
| COCCNC(=O)Nc1ccc2nc(-c3ccco3)c(-c3ccco3)nc2c1 | 48% (active) |
| Cc1cc(CNCc2c(C(=O)N(C)Cc3ccccc3)nc3ccccn23)nn1C | -6% (inactive) |
| CC1CCN(C2=NC(=O)/C(=C/c3cn[nH]c3-c3ccccc3)S2)CC1 | -13% (inactive) |
| CCCCNS(=O)(=O)c1ccc2nc(SCC(=O)Nc3cc(C)cc(C)c3)[nH]c2c1 | -1% (inactive) |
| Cc1ccc2c(c1)C1CN(C)CCC1N2C(=S)Nc1ccc(OC(F)F)cc1 (configuration not stated) | -7% (inactive) |
| O=C(Nc1cccnc1)c1ccc(Cl)cc1[N+](=O)[O-] | -1% (inactive) |
| COc1cccc(CNC(=O)CCN2C(=S)NC(C)(C)CC2C)c1 (configuration not stated) | -5% (inactive) |
| O=C(O)c1cccc(N2C(=O)Nc3ccccc3N2O)c1 | 0% (inactive) |
| Cc1cc(NC(=O)CSc2nnc(Nc3ccccc3F)s2)no1 | -8% (inactive) |
| COC(=O)c1cc2occc2n1Cc1nc(-c2ccccc2C)oc1C | 0% (inactive) |
| CN1CCN(c2nc(Nc3ccc(O)cc3)nc3ccccc23)CC1 | -5% (inactive) |
| COc1cc(/C=N/NC(=S)Nc2cccnc2)cc(OC)c1O | 7% (inactive) |
| COc1cccc(NC(=O)Cn2c3ccccc3c3nc4n(c(=O)c32)CCS4)c1 | 2% (inactive) |
| CN1CCN(S(=O)(=O)c2cccc(C(=O)N3CCc4ccccc43)c2)CC1 | 1% (inactive) |
| CCc1ccc(NC(=O)C(=O)N/N=C(\C)CC(=O)NCCOC)cc1 | -3% (inactive) |
| COC(c1ccccc1)c1nnc(CCC(=O)N2CCN(CCOc3ccccc3)CC2)o1 (configuration not stated) | -5% (inactive) |
| CCOc1ccc(C(CC(=O)O)n2cnnn2)cc1OC (configuration not stated) | -4% (inactive) |
| CCOC(=O)C1(Cc2cccc(OC)c2)CCCN(S(=O)(=O)c2cccnc2)C1 (configuration not stated) | -2% (inactive) |
| C=CCN(CC=C)C(=O)COC(=O)c1n[nH]c2ccccc12 | -7% (inactive) |
| Cc1ccc(N(C(=O)c2ccc(CN3CCOCC3)o2)C(C(=O)NCCC(C)C)c2cccs2)c(C)c1 (configuration not stated) | -7% (inactive) |
| Cc1csc(Nc2ccc(Cl)cc2)[n+]1-c1ccc(Cl)cc1 | 5% (inactive) |
| S=c1ccc2ccccc2[nH]1 | -4% (inactive) |
| Cc1ccc(C2=N/C(=C\c3ccc(OS(=O)(=O)c4ccc(C)cc4)cc3)C(=O)O2)cc1 | -2% (inactive) |

| Compound | inhibition |
| --- | --- |
| CC1CCN(S(=O)(=O)c2ccc(S(=O)(=O)NCc3cccnc3)cc2)CC1 | 6% (inactive) |
| O=C(Cn1nc(CNc2ccc(Cl)cc2)[n+]2c1CCCCC2)c1ccc(Cl)cc1 | -16% (inactive) |
| O=C(O)CCS(=O)(=O)c1ccc(-c2ccccc2)cc1 | 0% (inactive) |
| COC(=O)Cn1cc(/C=C/[N+](=O)[O-])c2ccccc21 | 4% (inactive) |
| CC(C)Cn1c(N)c(C(=O)COC(=O)CN2C(=O)C3CC=CCC3C2=O)c(=O)n(C)c1=O (configuration not stated) | -8% (inactive) |
| CCc1ccc(C(=O)OCC(=O)NCC(F)(F)F)cc1 | -3% (inactive) |
| O=C(CN1CCCCCC1)NCCN1C(=O)S/C(=C\c2ccccc2Cl)C1=O | -4% (inactive) |
| O=C(CC1SC(=Nc2ccccc2)N(Cc2ccccn2)C1=O)Nc1cccc(Cl)c1 (configuration not stated) | 11% (inactive) |
| CC1CCCCC1NC(=O)CO/N=C/c1ccc(OC(F)F)cc1 (configuration not stated) | -7% (inactive) |
| COc1ccc(OC)c2[nH]c(=O)c(CCNC(=O)C(=O)c3c[nH]c4ccccc34)cc12 | -9% (inactive) |
| Cn1c(=O)c2c(ncn2CC(=O)N/N=C/c2cn[nH]c2-c2ccc(F)cc2)n(C)c1=O | -3% (inactive) |
| COc1cccc(CNC(=O)CCC2CCCN(Cc3ccc(OC(F)F)cc3)C2)c1 (configuration not stated) | -4% (inactive) |
| CCN(C(=O)CN1CCN(Cc2ccccc2)CC1)c1c(N)n(Cc2ccccc2)c(=O)[nH]c1=O | -3% (inactive) |
| O=C(C1CCCO1)N1CCN(C(=S)NC2CC2)CC1 (configuration not stated) | -4% (inactive) |
| Cc1cc(OC(=O)c2ccccc2)c([N+](=O)[O-])c(=O)[nH]1 | -5% (inactive) |
| CN(c1ccc(C(=O)NCc2ccccn2)cc1)S(C)(=O)=O | -18% (inactive) |
| O=C(Nc1nc(-c2cccnc2)cs1)c1ccccc1F | -9% (inactive) |
| O=C(COC(=O)/C(=C/c1cccs1)c1cccs1)NCc1ccccc1Cl | 0% (inactive) |
| CC(C)(C)NCCCOc1ccc(Cl)cc1C(C)(C)C | -1% (inactive) |
| CC(C)CN(C(=O)CN1CCN(S(=O)(=O)c2ccccc2)CC1)c1c(N)n(CC(C)C)c(=O)[nH]c1=O | -2% (inactive) |
